Source: PubChem
HTR5A inv ctr – HTR5A inverse agonists in luminescence cell assay, primary screen, counter-screen for OPRM1-OPRD1 heterodimer inverse agonist project, full-deck HTS; 0.083% of 340,000 active; HTR5A cell line, inverse agonism; inhibition, % at 9.3 µM; 5-hydroxytryptamine receptor 5A (Homo sapiens), P47898; in the data active = inhibition mostly above about 23%, no sharp cut-off; inactive = mostly below about 18%;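 also: 0% = cells with DMSO and 100% = no-cell wells with DMSO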
HTR5A ag – HTR5A agonists in luminescence cell assay, primary screen, counter-screen for OPRM1-OPRD1 heterodimer agonist project, full-deck HTS; 5-hydroxytryptamine receptor 5A (Homo sapiens), P47898; cell-based; activation, % at 9.3 µM; 0.61% of 340,000 active; in the data active = activation mostly above about 9.5%, no sharp cut-off; inactive = mostly below about 7.6%;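 also: 0% = cells with vehicle only and 100% = reference agonist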
MOR-DOR inv ag – inverse agonists of MOR-DOR heterodimerization, primary screen, cell-based, luminescence; cell-based MOR-DOR heterodimer luminescence, inverse agonism; inhibition, % at 9.3 µM; 0.21% of 340,000 active; AID 504357, 2011; in the data active = inhibition above about 22%, passing the limit was not always enough;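 also: 0% = cells with DMSO and 100% = wells without cells with DMSO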
A1 inh – caspase 3/7 activation in MEF A1-2A-BIM cells, primary screen, A1 inhibitor project, cell-based, luminescence, HTS; AID 2462, 2010; caspase activation, % (test concentration not listed); Caspase-Glo 3/7 luminescence, 3 h; percent of clofoctol response, vehicle zero; 0.066% of 330,000 active;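 active = over half of replicate activation scores above 10%, or exactly half above 10 with the replicate mean above 10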
MOR-DOR ag-1 – agonists of OPRM1-OPRD1 heterodimerization, primary screen, cell-based, luminescence; 0.3% of 340,000 active; activation, % at 9.3 µM; cells; Mu-type opioid receptor (Homo sapiens) + Delta-type opioid receptor (Homo sapiens), …;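 also: 0% = vehicle-treated cells and 100% = reference agonist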
MOR-DOR ag-2 – OPRM1-OPRD1 heterodimerization promoters, counter-screen for HTR5A agonist project, cell-based, luminescence. shares compounds with HTR5A ag. U2OS counter-screen cells, complementation luminescence, 3 h. activation, % at 9.3 µM. 13% of 800 active
HTR5A ag confirm – HTR5A agonists, retest of hits, confirmation, cell-based, luminescence; 17% of 800 active; activation, % at 9.3 µM; shares compounds with HTR5A ag; HTR5A agonist cell assay; in the data active = activation above about 17%;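 also: 0% = cells with vehicle only and 100% = full reference agonist response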
Numbers without * were called inactive. Compounds with a hit are over-represented: about 1.1% of the library has one in this group of screens. Rule as the data show it, unless noted: active = activation above about 18%; inactive = the rest.

`Cc1cccc(C(=O)NNC(=O)c2c(O)c3ccccc3n(C)c2=O)c1` gave HTR5A inv ctr -51, HTR5A ag 19*, MOR-DOR inv ag -10, A1 inh inconclusive, MOR-DOR ag-1 2, MOR-DOR ag-2 3 and HTR5A ag confirm 7.
Screening CN1C[C@@H]2[C@@H]3C(=O)N(C)C(=O)[C@@H]3[C@](C)(C1=O)N2C(=O)c1ccc(F)cc1 returned HTR5A inv ctr -33, HTR5A ag 11, MOR-DOR inv ag 14 and MOR-DOR ag-1 -2.
Screening C/C(=N/NS(=O)(=O)c1ccc(Br)cc1)c1ccc(NC(=O)c2ccc(C)o2)cc1 returned HTR5A inv ctr -38, HTR5A ag 17*, MOR-DOR inv ag 5, A1 inh -1, MOR-DOR ag-1 -1, MOR-DOR ag-2 4 and HTR5A ag confirm -3.
Screening Nc1c(C(=O)Nc2ccc(S(=O)(=O)N3CCCC3)cc2)sc2nc3ccc(OC(F)(F)F)cc3cc12 returned HTR5A inv ctr -69, HTR5A ag 15*, MOR-DOR inv ag -88, A1 inh 15*, MOR-DOR ag-1 16, MOR-DOR ag-2 24* and HTR5A ag confirm 4.
Screening O=C(c1ccc(Cl)c(S(=O)(=O)N2CCCC2)c1)N1CCN(c2ccccc2F)CC1 returned HTR5A inv ctr -68, HTR5A ag 21*, MOR-DOR inv ag -10, A1 inh -1, MOR-DOR ag-1 2, MOR-DOR ag-2 -3 and HTR5A ag confirm -8.
For CS(=O)(=O)c1ccc2nc(NC(=O)CCNC(=O)c3ccc([N+](=O)[O-])cc3)sc2c1 the results were HTR5A inv ctr -59, HTR5A ag 20*, MOR-DOR inv ag -17, MOR-DOR ag-1 3, MOR-DOR ag-2 1 and HTR5A ag confirm 4.
O=C(NCc1ccc2c(c1)OCO2)C1CC(=O)N(CCc2ccc(F)cc2)C1 (centres undefined) was read as HTR5A inv ctr -48, HTR5A ag 16*, MOR-DOR inv ag -12, A1 inh 0, MOR-DOR ag-1 1, MOR-DOR ag-2 -1 and HTR5A ag confirm -3.
Screening CCC1CN(C(=O)N2CCC(C(=O)NCCc3ccccc3)CC2)c2ccccc2O1 (centres undefined) returned HTR5A inv ctr 10, HTR5A ag -3, MOR-DOR inv ag 7, A1 inh 0 and MOR-DOR ag-1 -1.
Cc1csc(N/N=C/c2ccc(O)c([N+](=O)[O-])c2)n1 was read as HTR5A inv ctr -3, HTR5A ag -4, MOR-DOR inv ag 17, A1 inh -6 and MOR-DOR ag-1 -4.
Screening CCCCCC(C)NC(=S)NC(=O)c1cc(S(=O)(=O)N2CCOCC2)ccc1C (centres undefined) returned HTR5A inv ctr -23, HTR5A ag 15*, MOR-DOR inv ag 6, A1 inh 0, MOR-DOR ag-1 -1, MOR-DOR ag-2 1 and HTR5A ag confirm 9.
C=CCC1(Cl)C(=O)C(Cl)=C(N2CCN(C)CC2)C1(OC)OC (centres undefined) was read as HTR5A inv ctr 5, HTR5A ag -2, MOR-DOR inv ag 21, A1 inh 0 and MOR-DOR ag-1 -4.
For O=C(c1ccc(Cl)c(S(=O)(=O)NCc2ccccc2)c1)N1CCN(c2ccccn2)CC1 the results were HTR5A inv ctr -45, HTR5A ag 21*, MOR-DOR inv ag 2, A1 inh 0, MOR-DOR ag-1 0, MOR-DOR ag-2 1 and HTR5A ag confirm 14.
Screening O=C(CSc1ccc2ccccc2n1)c1ccc2c(c1)OCO2 returned HTR5A inv ctr -121, HTR5A ag 40*, MOR-DOR inv ag -1, A1 inh -2, MOR-DOR ag-1 0, MOR-DOR ag-2 5 and HTR5A ag confirm 53*.
Screening COc1ccc(CCNS(=O)(=O)c2ccc(OC)c(OC)c2)cc1OC returned HTR5A inv ctr -48, HTR5A ag 17*, MOR-DOR inv ag 6, A1 inh 0, MOR-DOR ag-1 -1, MOR-DOR ag-2 2 and HTR5A ag confirm -3.
